These results are taken from PubChem BioAssay AID1851 (National Center for Advancing Translational Sciences (NCATS), 2009).

Each structure is given as a SMILES string. In all, about 16,000 compounds went through this assay and about 4,000 (25%) were called active. About 26% were inconclusive and are not listed. These entries were drawn from the full list. A number with no mark means an inactive call. The call rests on the fitted dose curve; in most records, active means well fitted curve in the direction sought with a large enough effect; inconclusive means small, poorly fitted or top-dose-only effect, or effect the other way; inactive means no such curve, though single readings can be large or run the other way.
On the % scale 0 is the no-effect control and ±100 the full control effect.

In this assay the target is Cytochrome P450 2C9 (Homo sapiens) (UniProt P11712). Briefly: Cytochrome panel assay with activity outcomes. The conditions noted are these: recombinant CYP, pro-luciferin dealkylation, luminescence, p450-cyp2c9; series mostly up to 57.1 µM.
Sequence of Cytochrome P450 2C9 (Homo sapiens) (P11712 whole entry, looked up): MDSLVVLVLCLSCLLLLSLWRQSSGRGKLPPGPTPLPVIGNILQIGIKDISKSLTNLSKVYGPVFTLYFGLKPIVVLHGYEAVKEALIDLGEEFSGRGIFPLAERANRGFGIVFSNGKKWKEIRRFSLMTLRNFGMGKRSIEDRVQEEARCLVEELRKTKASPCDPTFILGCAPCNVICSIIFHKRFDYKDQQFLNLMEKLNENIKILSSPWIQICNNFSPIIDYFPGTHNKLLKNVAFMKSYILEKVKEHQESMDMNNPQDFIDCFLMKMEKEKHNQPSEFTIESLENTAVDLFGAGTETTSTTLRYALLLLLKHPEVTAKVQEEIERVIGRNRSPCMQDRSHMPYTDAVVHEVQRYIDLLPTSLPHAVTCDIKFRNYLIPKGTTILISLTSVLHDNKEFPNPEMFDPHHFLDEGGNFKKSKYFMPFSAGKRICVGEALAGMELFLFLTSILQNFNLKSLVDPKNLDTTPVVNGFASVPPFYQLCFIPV
`Cc1cnc(CNc2ncncc2-c2ccccc2Cl)cn1`: the activity, negative = inhibition is 28.2% [at 2.29 µM].

In the case of `Cc1nc(SCC(=O)Nc2ccc3c(c2)OCCO3)c2oc3ccccc3c2n1`, the half-maximal activity concentration (AC50) is 2 µM (active).

In the case of `CC(C)(C)c1ccc(C2CC2C(=O)N/N=C\c2cc3ccccc3nc2Cl)cc1` (stereo not given), the concentration at half-maximal activity (AC50) was 3.55 µM (active).

In the case of `CC(=O)Nc1sc2c(c1CN1CCN(C)CC1)CCCC2`, the AC50 result was “inactive”.

Turning to `Nc1nc(-c2ccccc2)c(-c2ccccc2)c(-c2nc(N)nc(-c3ccccc3)c2-c2ccccc2)n1`, the activity, negative = inhibition is -3.1% [at 11.4 µM].

On to `COc1ccc(NC(=O)N2CCCC3(CCN(C(=O)c4cnccn4)CC3)C2)cc1`, for which the AC50 entry is “inactive”.

With `Cn1cc(-c2nc3cncnc3n(C3CC3)c2=O)c2ccccc21`, the AC50 entry is “inactive”.

Turning to `CC(C)(N)C(=O)N[C@@H]1C(=O)N2[C@@H]1SC(C)(C)[C@H]2C(=O)O`, the activity, negative = inhibition is 14.5% [at 11.4 µM].

Take `CCCCc1cc2ccccc2c(OCCN(C)C)n1`: the AC50 result was “inactive”.

Regarding `COCCCNC(=O)/C=C/c1ccc(Cl)cc1`, the AC50 entry was “inactive”.

`CCC(C)(C(=O)NC1CCCC1)N(CC1CCCO1)C(=O)c1ccc2c(c1)OCO2` (stereo not given): the AC50 result is “inactive”.

As for `Nc1nccc(Nc2ccc(S(N)(=O)=O)cc2)n1`, the activity, negative = inhibition was -3.1% [at 11.4 µM].

As for `COc1ccc(-c2ccc(C(=S)N3CCN(C(C)=O)CC3)o2)cc1`, the AC50 is 3.98 µM (active).

Turning to `Cc1noc(C)c1-c1ccc2ncnc(N3CCOCC3)c2c1`, the activity, negative = inhibition was 7.24% [at 2.29 µM].

In the case of `CCCC[S@@](=N)(=O)CC[C@@H](N)C(=O)O`, the AC50 entry is “inactive”.

`CC(=O)Nc1ccc([N+](=O)[O-])cn1`: the AC50 entry was “inactive”.

For the compound `Cn1c(=O)n2n(c1=O)[C@H]1[C@H](O)[C@H]3O[C@@H]3/C(=N/OC[C@@H](O)COCc3ccco3)[C@@H]1CC2`, the activity, negative = inhibition is -4.5% [at 11.4 µM].

On to `CC1CCCN(C(=O)c2sc3cc([N+](=O)[O-])ccc3c2Cl)C1` (stereo not given), for which the AC50 result was “inactive”.

With `CCCc1cc2c(n1Cc1cc(F)cc(F)c1)C(C)C1CN(C(=O)c3ccccc3)C(C)(C(=O)OC)C21` (stereo not given), the AC50 is 6.31 µM (active).

Turning to `COC(=O)C1=C(C)C(c2ccc(OC)cc2)NC(=S)N1` (stereo not given), the half-maximal activity concentration (AC50) was 15.8 µM (active).

As for `CCCC[C@@H]1C[C@H]1C(NC(=O)c1ccco1)c1ccccc1` (stereo not given in full), the AC50 is 15.8 µM (active).

Regarding `O=C(CN1CCc2ccccc21)NC(=O)NCc1ccco1`, the concentration at half-maximal activity (AC50) is 15.8 µM (active).

`O=c1n(CCCN2CCN(c3cccc(Cl)c3)CC2)nc2ccccn12`: the AC50 entry is “inactive”.

With `CC1(C)O[C@H]2[C@@H](O1)[C@@H](On1nnc3ccc(Cl)cc31)O[C@@H]2[C@@H]1COC(C)(C)O1`, the activity, negative = inhibition is -3.36% [at 11.4 µM].

Take `CCOC(=O)C1=C(C)NC2=C(C(=O)C(C(=O)OCC)C(c3ccc(OC)cc3)C2)C1c1ccccn1` (stereo not given): the AC50 is 8.91 µM (active).

Take `CCNc1ncc2nc(-c3cc(F)cc(F)c3)c(=O)n(-c3ccccc3)c2n1`: the AC50 result was “inactive”.

As for `COc1ccc(NC(=O)N2CC[C@@]3(CCCN(C(=O)c4cc(C(F)(F)F)cc(C(F)(F)F)c4)C3)C2)cc1`, the AC50 result is “inactive”.

Take `CCCOc1ccc(Cn2c(C)nc([N+](=O)[O-])c2SCC(O)COC)cc1[N+](=O)[O-]` (stereo not given): the concentration at half-maximal activity (AC50) is 11.2 µM (active).

With `CCNc1ncc2nc(-c3cccs3)c(=O)n(CCc3ccccc3)c2n1`, the AC50 result was “inactive”.

With `Cc1cc(CSc2ccccc2)ccc1NC(=O)COc1ccccc1`, the AC50 result was “inactive”.

On to `COc1ccc(-n2c(=O)cnc3cnc(N(C)C)nc32)cc1`, for which the AC50 result is “inactive”.

Turning to `CN1CCN(c2ncnc3ccc(-c4ccc(C(=O)N(C)C)cc4)cc23)CC1`, the activity, negative = inhibition was 17.4% [at 2.29 µM].

As to `C[C@H]1NC(=O)NC1=O`, the AC50 result is “inactive”.

As for `CC1(C)O[C@H]2[C@@H](c3[nH]nc4c(=O)[nH]c(=O)[nH]c34)OC[C@H]2O1`, the activity, negative = inhibition is 5.4% [at 11.4 µM].

Take `NC(N)=NC(N)=Nc1ccc(S(N)(=O)=O)cc1`: the activity, negative = inhibition is -4.01% [at 11.4 µM].

In the case of `O=C(O)CCCCCCCC(=O)O`, the AC50 entry was “inactive”.

As to `CC(C)(CO)N1CCN(C(=S)Nc2ccccc2)CC1`, the activity, negative = inhibition was 10.3% [at 11.4 µM].

`CCN1CCCCC(=N/O)/C(=N/O)CCCC1`: the activity, negative = inhibition is -7.4% [at 11.4 µM].

As to `N[C@@H](Cc1ccc(O)c(O)c1)C(=O)O`, the AC50 entry was “inactive”.

`CC(=O)NCCNc1ncnc2ccc(-c3ccccc3C(F)(F)F)cc12`: the activity, negative = inhibition is 5.92% [at 2.29 µM].

In the case of `COc1ccc(NC(=O)N2CCCC3(CCN(C(=O)c4cccc(F)c4)CC3)C2)cc1`, the AC50 result was “inactive”.

For the compound `C=CC[C@H](N)C(=O)O`, the AC50 entry was “inactive”.

Turning to `Cn1cc(-c2nc3cnc(N4CCNCC4)nc3n(C3CC3)c2=O)c2ccccc21`, the half-maximal activity concentration (AC50) is 3.98 µM (active).

Turning to `Cc1ccc(-c2csc(C(C#N)=C3CCCC3)n2)cc1`, the AC50 was 11.2 µM (active).

`CC(C)COC[C@H](CN(Cc1ccccc1)c1ccccc1)N1CCCC1`: the AC50 entry was “inactive”.

In the case of `CC(=O)[C@@H]1CC[C@@H]2[C@@H]3C[C@H](C)C4=CC(=O)CC[C@@]4(C)[C@H]3[C@H](O)C[C@]21C`, the AC50 was 0.398 µM (active).

For the compound `COC(=O)C/C=C\[C@@H](C)[C@@H](CO)NS(=O)(=O)c1ccc(C)cc1`, the activity, negative = inhibition was -7.12% [at 11.4 µM].

Turning to `Cc1ccc(Sc2nc(-c3ccccc3)ccc2C#N)cc1`, the half-maximal activity concentration (AC50) is 7.94 µM (active).

For `Cc1nn(Cc2c(F)c(F)c(F)c(F)c2F)c(C)c1NC(=O)c1cccc(COc2ccccc2Cl)c1`, the AC50 is 8.91 µM (active).

Consider `CC(=O)C=NCC(=O)O`, for which the activity, negative = inhibition is -1.6% [at 11.4 µM].

Regarding `O=[N+]([O-])c1cccc(/C=N/Nc2cc(Cl)nc(-c3ccccc3)n2)c1`, the AC50 entry is “inactive”.

Consider `O=C(CNC(=O)c1ccco1)OCc1c(F)cccc1Cl`, for which the AC50 result was “inactive”.

On to `COc1cccc([C@H]2Oc3ccc(OC)cc3/C(=N\O[C@@H](C)c3cn([C@H](CO)Cc4ccccc4)nn3)[C@@H]2O)c1`, for which the AC50 was 1.58 µM (active).

Regarding `Cc1ccc(N=Nc2c(=O)[nH]n3c(C)cc(C)nc23)cc1`, the AC50 result is “inactive”.

`CCC[C@H]1C(=O)N2C(N(C)C)=Nc3ccc(C)cc3N2C1=O`: the AC50 result was “inactive”.

For `CCCc1nnc(NC(=O)CCC(=O)N2CCN(c3ccccn3)CC2)s1`, the AC50 entry was “inactive”.

`C[N@+]1(CCC(=O)c2ccccc2)CC[C@H]2CC[C@H](C2)C1`: the activity, negative = inhibition is 8.55% [at 11.4 µM].

With `COc1ccc(-c2nc(C#N)c(N3CCC(C(N)=O)CC3)o2)cc1OC`, the AC50 result is “inactive”.

Consider `COc1cccc2c1[C@@H]1CN(CCCCn3c(=O)[nH]c4c(sc5ncc(-c6ccccc6)nc54)c3=O)C[C@H]1CO2`, for which the AC50 entry is “inactive”.

With `COc1ncc2nc(-c3cccs3)c(=O)n(Cc3ccc(F)cc3)c2n1`, the AC50 entry was “inactive”.

`Cc1noc(C)c1C(=O)N1CCC[C@@]2(CCN(C(=O)NC(C)C)C2)C1`: the AC50 result is “inactive”.

As to `O=C(c1ccccc1)c1ccc(OCCn2cnc3ccccc3c2=O)cc1`, the AC50 was 2.82 µM (active).

As to `NS(=O)(=O)Cc1noc2ccccc12`, the AC50 result was “inactive”.

`Cc1cc(C(F)F)n2ncc(C(=O)NCc3ccccc3C(F)(F)F)c2n1`: the AC50 entry is “inactive”.

As for `O=C(c1nn(Cc2ccccc2)c(=O)c2ccccc12)N1CCN(C/C=C/c2ccccc2)CC1`, the AC50 was 3.98 µM (active).

For the compound `COc1cc2c(cc1C(F)(F)F)N(C(=O)Nc1cc(F)cc(-c3cccnc3)c1)CC2`, the AC50 is 0.794 µM (active).

In the case of `O=C(O)C[C@H](S)C(=O)O`, the activity, negative = inhibition was 10.9% [at 11.4 µM].

In the case of `O=C1/C(=N\O)Cc2ccccc21`, the AC50 result was “inactive”.

As to `Cc1ccc(-c2n[nH]c(=S)n2/N=C/c2cccn2C)cc1`, the half-maximal activity concentration (AC50) was 12.6 µM (active).

Regarding `COc1ccccc1CN1CCCC2(CCN(C(=O)c3ccco3)CC2)C1`, the AC50 entry is “inactive”.

Take `COCCn1c(=O)c(-c2cc(F)cc(F)c2)nc2cncnc21`: the AC50 result was “inactive”.

With `O=C(N/N=C/c1cccc(OC2CSC2)c1)c1ccccc1O`, the AC50 entry was “inactive”.

Regarding `OC[C@@H]1O[C@@H](n2cnc3cncnc32)[C@@H](O)[C@H]1O`, the AC50 result is “inactive”.

For the compound `CC(C)(Oc1ccc(CCNC(=O)c2ccc(Cl)cc2)cc1)C(=O)O`, the AC50 entry is “inactive”.

Consider `COC(=O)[C@@]1(Cc2ccc(F)cc2)[C@@H]2C(=CC(=O)[C@H]2CC(=O)C(=O)N2CCCC2)CN1C(=O)c1ccccc1`, for which the AC50 is 10 µM (active).

For `Cc1cc(C(=O)N[C@@H](c2ccccc2)[C@]2(C)C[C@H]2[C@@H](C)C(=O)Nc2ccc3ccccc3c2)n(C)n1`, the AC50 is 3.98 µM (active).

On to `COc1cccc(-c2[nH]nc3c2C(c2ccsc2)C(C#N)=C(N)O3)c1` (stereo not given), for which the AC50 is 2.51 µM (active).

For the compound `Cc1ccc(OCCCC(=O)NCc2ccco2)cc1`, the half-maximal activity concentration (AC50) is 14.1 µM (active).

Consider `O=C(CSc1nc2ccccc2s1)N1c2ccccc2Sc2ccccc21`, for which the AC50 was 1.12 µM (active).

As to `Cc1ccc(-n2cnc(=O)c3cccnc32)cc1`, the AC50 entry was “inactive”.

On to `CN(C(=S)Nc1ccccc1F)C1(c2ccccc2Cl)CCCCC1=O` (stereo not given), for which the AC50 is 17.8 µM (active).

With `COCCCNC(=O)c1ccc2c(=O)n(CC3CCCO3)c(=S)[nH]c2c1` (stereo not given), the AC50 entry is “inactive”.

As for `Cc1ccc(-c2ccc(/C=N/N3C(=O)C4C5C=CC(C6CC56)C4C3=O)o2)c([N+](=O)[O-])c1` (stereo not given), the AC50 was 5.01 µM (active).

As for `CN1CCC2(CC1)C1CN(C)CC=C1C(C#N)=C(N)C2(C#N)C#N` (stereo not given), the AC50 entry was “inactive”.

On to `CCNC(=O)c1ccc(-n2nc(C)cc2-c2ccccc2)cc1`, for which the AC50 is 7.94 µM (active).

Turning to `[O-][n+]1c(CN2CCCCC2)nc2cccc3c2c1-c1ccccc1-3`, the activity, negative = inhibition was -15.3% [at 11.4 µM].

With `COc1ccc(N2C(=O)CSC2c2cccc(F)c2)c(OC)c1` (stereo not given), the AC50 entry was “inactive”.

In the case of `COCCn1c(=O)c(-c2cccs2)nc2cnc(N(C)C)nc21`, the AC50 result is “inactive”.

Consider `CCCCOC(=O)C1=C(C)Nc2ncnn2C1c1cc(OC)ccc1OC` (stereo not given), for which the AC50 is 7.94 µM (active).

For `Cc1sc(NC(=O)c2ccco2)c(C(c2ccncc2)N2CCOCC2)c1C` (stereo not given), the concentration at half-maximal activity (AC50) was 2.24 µM (active).

As to `O=C(O)C1=CCCNC1`, the AC50 entry was “inactive”.

For the compound `S[C@@H]1CCCN(Cc2ccccc2)C1`, the activity, negative = inhibition was -2.17% [at 11.4 µM].

`c1ccc(Nc2nc(-c3ccc4c(c3)OCO4)nc3ccccc23)cc1`: the activity, negative = inhibition is -5.32% [at 2.29 µM].

With `COc1ccc(NC(=O)COC(=O)Cn2c(C)nc3ccccc32)cc1OC`, the AC50 result was “inactive”.

On to `O=C(NCCc1c[nH]c2ccccc12)[C@H]1C[C@@H]1[C@H](NP(=O)(c1ccccc1)c1ccccc1)c1ccccc1`, for which the concentration at half-maximal activity (AC50) was 2 µM (active).

A word on the AC50: it is the concentration at which the activity in the assay is half-maximal.
